In PubChem BioAssay:
The source made the active and inactive calls.

Assays:
Lefty1 = Lefty1 binders on small-molecule microarrays, primary screen, biochemical, small-molecule microarray, 635/667 nm fluorescence (AID 1139); conditions: small-molecule microarray binding, fluorescence 635/667; higher = more signal
[1] = tested on: wheat germ agglutinin (Triticum aestivum), Alexa647-labelled; experiment: wheat germ agglutinin binders on compound microarrays, profiling panel, artefact control for SMM control-protein annotation, biochemical, small-molecule microarray, 635/667 nm fluorescence (AID 1140); conditions: WGA-A647 binding, 635 nm fluorescence, higher = more signal;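 further: score merges 667 nm feature emission with signal to noise over triplicate slides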
[2] = target: Luciferin 4-monooxygenase (Photinus pyralis) (UniProt P08659); experiment: firefly luciferase enzyme inhibitors, primary screen, biochemical, luminescence, purified enzyme, 2006 set (AID 1141); conditions: SteadyGlo luminescence, 30 min, higher = more signal, called active from +8 up or from −8 down;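 further: cell-free assay with purified firefly luciferase at 100 ng per well in PBS; test concentration not given here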
[3] = tested on: Wnt5a (protein binding on small-molecule microarray); experiment: Wnt5a binders on small-molecule microarray, primary screen, biophysical, 635/667 nm fluorescence (AID 1142); conditions: 635 nm fluorescence, higher = more signal;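 further: fluorescence read at 667 nm with signal to noise per printed feature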
[4] = cell viability in Huh7 cells, primary screen, cytotoxicity control for HCV replication inhibitor project, CellTiter-Glo luminescence, basal, 48 h (AID 1143); conditions: Huh7 HCV replicon, higher = more signal, called active from +8 up or from −8 down;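 further: Huh7 hepatoma cells carrying a hepatitis C replication reporter with no stimulus; test concentration not given here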
[5] = CREB reporter modulators without forskolin, primary screen, cell-based, PC12, CRE-LacZ reporter, unstimulated (AID 1145); conditions: no forskolin, luminescence, 4.5 h, higher = more signal, called active from +8 up or from −8 down
[6] = CREB reporter modulators under forskolin, primary screen, cell-based, PC12, CRE-LacZ reporter, forskolin-stimulated (AID 1146); conditions: luminescence, 4.5 h, higher = more signal, called active from +8 up or from −8 down;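 further: PC12 cells with 6xCRE LacZ reporter stimulated by forskolin 10 µM; beta-galactosidase reporter signal reflecting CREB driven transcription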
[7] = target: Streptavidin (Streptomyces avidinii) (UniProt P22629); experiment: streptavidin binders on small-molecule microarray, primary screen, artefact control for SMM compound annotation, biophysical, 635/667 nm fluorescence (AID 1147); conditions: streptavidin binding, higher = more signal;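 further: signal reflects streptavidin binding to arrayed compounds as a control protein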
[8] = small-molecule binders of probe aInhba, primary screen, biochemical, small-molecule microarray, 635/667 nm fluorescence (AID 1148); conditions: higher = more signal;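 further: score merges 667nm spot fluorescence with signal-to-noise for antibody binding to printed compounds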
Torsin-1A (Homo sapiens) [9] = target: Torsin-1A (Homo sapiens) (UniProt O14656); experiment: torsin A binders from cell lysate, primary screen, small-molecule microarray, wild-type, 635/667 nm (AID 1149); conditions: COS7 hTOR1A-WT lysate, 635 nm fluorescence, higher = more signal
Torsin-1A (Homo sapiens) [10] = target: Torsin-1A (Homo sapiens) (UniProt O14656); experiment: small-molecule binders of mutant TOR1A in lysate, primary screen, cell lysate, small-molecule microarray, COS7 lysate, 635/667 nm fluorescence (AID 1150); conditions: COS7 hTOR1A mutant lysate, 635 nm fluorescence, higher = more signal;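 further: score pools 667 nm emission and signal to noise measuring lysate protein binding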
[11] = tested on: Sonic hedgehog protein (Shh); experiment: small-molecule binders of Shh protein, primary screen, biochemical, small-molecule microarray, 635/667 nm fluorescence (AID 1151); conditions: small-molecule microarray binding, 635 nm fluorescence; higher = more signal;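 further: Shh protein binding to compounds spotted on small-molecule microarray slides; score combines spot fluorescence intensity with signal-to-noise across triplicate slides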
[12] = E. coli DRC41 culture turbidity changes, primary screen, E. coli filamentation inducer project, strain DRC41, OD650, 48 h (AID 1152);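 further: E. coli MC1000 strain DRC41 lacking acrAB efflux pump and sulA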; conditions: E. coli DRC41 (acrAB sulA), higher = more signal, called active from +8 up or from −8 down
[13] = small-molecule binders of probe aLefty1, primary screen, biochemical, small-molecule microarray, 635/667 nm fluorescence (AID 1153); conditions: higher = more signal;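 further: score merges spot fluorescence with signal-to-noise ratio from the scanned slide images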
[14] = PSAC antagonists in infected red cells, primary screen, cell-based, P. falciparum Indochina, OD700, 1 h (AID 1154); conditions: P. falciparum Indochina infected RBC osmotic lysis, higher = more signal, called active from +8 up or from −8 down
[15] = PSAC antagonists in infected red cells, primary screen, cell-based, P. falciparum Indochina, OD700, 2 h (AID 1155);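 further: lysis reports solute entry through the parasite surface anion channel PSAC; channel blockers reduce lysis of infected cells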; conditions: P. falciparum Indochina infected erythrocytes, osmotic lysis OD700; higher = more signal, called active from +8 up or from −8 down
[16] = osmotic lysis modulators in infected erythrocytes, primary screen, PSAC antagonist project, cell-based, P. falciparum Indochina, OD700, 3 h (AID 1156); conditions: higher = more signal, called active from +8 up or from −8 down
[17] = PSAC antagonists in infected red cells, primary screen, cell-based, P. falciparum Indochina, OD700, 18 h (AID 1157); conditions: P. falciparum Indochina infected erythrocytes, osmotic lysis OD700, 18 h; higher = more signal, called active from +8 up or from −8 down
[18] = modulators of S6 phosphorylation in cells, primary screen, cell-based, A549, cytoblot, luminescence, serum-stimulated (AID 1158); conditions: A549 phospho-S6 cytoblot, 5 h, higher = more signal;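 further: serum-stimulated A549 lung adenocarcinoma cells; signal is phosphorylated S6 detected by cytoblot immunostaining with HRP secondary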
[19] = target: NADPH oxidase 2 (Homo sapiens) (UniProt P04839); experiment: NOX2-dependent H2O2 signal modulators, primary screen, NOX inhibitor project, cell-based, HEK293-NOX2, PMA-stimulated, Amplex Red fluorescence (AID 1159); conditions: 45 min, higher = more signal, called active from +8 up or from −8 down; further: test concentration not given here
NADPH oxidase 2 (Homo sapiens), sequence (P04839 whole entry, looked up): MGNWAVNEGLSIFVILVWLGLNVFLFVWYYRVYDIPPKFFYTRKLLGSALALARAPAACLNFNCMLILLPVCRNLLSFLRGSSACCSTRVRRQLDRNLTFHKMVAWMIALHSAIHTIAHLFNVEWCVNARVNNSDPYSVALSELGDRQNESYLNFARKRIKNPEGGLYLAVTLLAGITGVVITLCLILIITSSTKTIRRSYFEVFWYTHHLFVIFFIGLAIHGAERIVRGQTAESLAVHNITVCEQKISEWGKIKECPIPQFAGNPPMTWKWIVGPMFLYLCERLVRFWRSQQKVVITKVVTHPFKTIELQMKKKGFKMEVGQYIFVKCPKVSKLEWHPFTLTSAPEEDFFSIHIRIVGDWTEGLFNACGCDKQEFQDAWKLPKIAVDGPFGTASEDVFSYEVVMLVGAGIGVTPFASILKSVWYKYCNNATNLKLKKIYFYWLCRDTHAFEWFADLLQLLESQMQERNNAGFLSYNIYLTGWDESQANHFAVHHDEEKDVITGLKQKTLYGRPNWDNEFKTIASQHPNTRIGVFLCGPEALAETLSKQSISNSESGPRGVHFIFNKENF

Luciferin 4-monooxygenase (Photinus pyralis), sequence (P08659 whole entry, looked up): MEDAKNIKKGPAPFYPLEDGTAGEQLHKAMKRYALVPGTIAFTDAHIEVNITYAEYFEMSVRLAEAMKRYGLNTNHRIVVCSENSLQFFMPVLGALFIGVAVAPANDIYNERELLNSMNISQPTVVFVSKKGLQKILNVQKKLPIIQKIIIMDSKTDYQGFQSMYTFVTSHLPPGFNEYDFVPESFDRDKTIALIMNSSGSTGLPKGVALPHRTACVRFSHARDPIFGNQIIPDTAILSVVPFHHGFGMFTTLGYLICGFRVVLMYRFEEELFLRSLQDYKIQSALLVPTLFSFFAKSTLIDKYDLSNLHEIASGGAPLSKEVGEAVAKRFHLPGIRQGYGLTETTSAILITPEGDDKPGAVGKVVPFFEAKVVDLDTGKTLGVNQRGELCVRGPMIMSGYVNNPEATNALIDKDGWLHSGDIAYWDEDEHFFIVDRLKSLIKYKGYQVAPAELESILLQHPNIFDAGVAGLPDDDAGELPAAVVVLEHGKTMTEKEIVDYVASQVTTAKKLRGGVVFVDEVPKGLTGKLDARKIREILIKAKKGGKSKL
Streptavidin (Streptomyces avidinii), sequence (P22629 whole entry, looked up): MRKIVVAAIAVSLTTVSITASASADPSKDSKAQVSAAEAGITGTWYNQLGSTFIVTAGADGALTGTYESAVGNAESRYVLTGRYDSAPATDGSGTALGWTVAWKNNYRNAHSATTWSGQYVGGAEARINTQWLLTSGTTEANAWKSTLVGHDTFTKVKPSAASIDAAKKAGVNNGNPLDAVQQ
Torsin-1A (Homo sapiens), sequence (O14656 whole entry, looked up): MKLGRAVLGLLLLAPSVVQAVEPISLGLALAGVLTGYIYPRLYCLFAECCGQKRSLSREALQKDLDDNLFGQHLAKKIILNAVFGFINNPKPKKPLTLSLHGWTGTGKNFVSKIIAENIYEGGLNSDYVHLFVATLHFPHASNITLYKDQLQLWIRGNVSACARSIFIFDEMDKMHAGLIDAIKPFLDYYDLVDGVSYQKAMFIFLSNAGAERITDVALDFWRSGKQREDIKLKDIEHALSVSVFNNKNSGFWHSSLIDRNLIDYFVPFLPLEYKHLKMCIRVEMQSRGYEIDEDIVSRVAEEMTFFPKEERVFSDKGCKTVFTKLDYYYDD

Structure (SMILES)	composite z-score (Lefty1)	composite z-score [1]	z-score [2]	composite z-score [3]	z-score [4]	z-score [5]	z-score [6]	composite z-score [7]	composite z-score [8]	composite z-score (Torsin-1A (Homo sapiens) [9])	composite z-score (Torsin-1A (Homo sapiens) [10])	composite z-score [11]	z-score [12]	composite z-score [13]	z-score [14]	z-score [15]	z-score [16]	z-score [17]	z-score [18]	z-score [19]
C=CC[C@@H](OC(=O)Nc1ccc(SC)cc1)c1ccc(OCCO)cc1	-0.763	-0.666	-3.91 (inactive)	-0.248	-0.89 (inactive)	14.4 (active)	-0.595 (inactive)	-0.761	-0.202	1.76	0.972	0.43	-0.0217 (inactive)	0.197	27.1 (active)	18.6 (active)	0.616 (inactive)	-0.016 (inactive)	-0.506	-2.02 (inactive)
CC(C)CNC(=O)[C@@H]1c2ccccc2C(=O)N(Cc2ccc(OC(F)(F)F)cc2)[C@H]1c1ccc(CO)cc1	1.52	0.75	-1.25 (inactive)	0.314	-2.27 (inactive)	-0.646 (inactive)	-1.28 (inactive)	0.941	0.25	0.864	0.72	2.02	3.99 (inactive)	0.315	2.06 (inactive)	-0.18 (inactive)	0.209 (inactive)	-0.657 (inactive)	1.69	-1.43 (inactive)
COc1ccc(CCNC(=O)[C@@]2(Sc3ccc(C)cc3)CC(=O)N(Cc3ccccc3)[C@@H]2c2ccc(CO)cc2I)cc1	-0.89	-0.0265	-0.707 (inactive)	-0.221	-1.9 (inactive)	1.13 (inactive)	1.72 (inactive)	-0.225	-0.24	0.272	0.192	-0.631	1.15 (inactive)	-0.321	12.6 (active)	1.57 (inactive)	0.0585 (inactive)	0.572 (inactive)	-0.262	1.82 (inactive)
CC(C)N1CC=CC23O[C@@H]4/C=C\CCCOC(=O)C4[C@H]2C(=O)N(CCCO)[C@@H]3C1=O (stereo not given in full)	-1.42	-0.965	-1.38 (inactive)	-0.059	-0.354 (inactive)	0.191 (inactive)	-0.256 (inactive)	-1.1	-0.176	-0.934	0.367	-0.102	1.71 (inactive)	0.236	0.245 (inactive)	0.0014 (inactive)	1.1 (inactive)	-0.083 (inactive)	-0.108	1.58 (inactive)
